Screens as filed in PubChem.
Shiga inhibitor: Shiga toxin inhibition; Vero cells, Shiga toxin protein synthesis inhibition reporter; inhibition, % at 38.7 µM; actives 9.2% (n = 290,000); in the data active means inhibition mostly above about 28%, no sharp cut-off; inactive means mostly below about 43%; further: 0% is about no effect
LmPK inhibitor: blocks Leishmania mexicana pyruvate kinase activity | purified LmPK, Kinase-Glo ATP luminescence, 1 h | Potency, µM (series often up to 57.5 µM), without a hit: at the highest dose activity change, negative = inhibition, usual class: inhibitors | actives 0.37% (n = 290,000); further: potency means the concentration at half of the fitted maximal effect; on the % scale 0 is the no-effect control and ±100 the full control effect
Target sequence (Q27686 whole entry, looked up): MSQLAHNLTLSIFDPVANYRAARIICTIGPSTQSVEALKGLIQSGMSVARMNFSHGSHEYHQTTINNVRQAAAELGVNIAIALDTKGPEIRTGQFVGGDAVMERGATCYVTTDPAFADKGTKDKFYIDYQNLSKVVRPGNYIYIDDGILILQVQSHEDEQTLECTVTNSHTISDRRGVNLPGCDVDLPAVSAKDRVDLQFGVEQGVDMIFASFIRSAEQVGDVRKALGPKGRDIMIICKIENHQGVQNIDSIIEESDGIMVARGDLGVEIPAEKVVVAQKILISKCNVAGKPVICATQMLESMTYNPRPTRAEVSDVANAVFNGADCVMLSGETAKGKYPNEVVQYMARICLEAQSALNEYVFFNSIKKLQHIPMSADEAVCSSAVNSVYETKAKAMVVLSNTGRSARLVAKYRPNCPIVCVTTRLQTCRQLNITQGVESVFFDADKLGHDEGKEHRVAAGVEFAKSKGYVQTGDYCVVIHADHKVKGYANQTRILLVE
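ATP generated from ADP (0.1 mM) and PEP (0.5 mM) by 0.1 nM LmPK over 1 h at room temperature (pH 7.2 imidazole buffer) was detected by coupled luciferase luminescence. Values were normalized to uninhibited and no-enzyme wells.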
RE007 growth inh: less growth of the S. pombe RE007 Vpr strain; S. pombe RE007 Vpr strain, BacTiter-Glo ATP luminescence, 24 h; Potency, µM (top dose mostly 92.2 µM), for inactives: at the top dose activity change, negative = less growth, most hits filed as inhibitors; actives 0.21% (n = 360,000); AID 651644; active means well fitted falling curve with a large enough effect; inconclusive means small, poorly fitted or top-dose-only effect; inactive means no such curve, though single readings can be large or run the other way; further: potency means the concentration at half of the fitted maximal effect; on the % scale 0 is the no-effect control and ±100 the full control effect; nearly all actives have a fitted effect of over 50% in size
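Fission yeast RE007 carrying one integrated HIV-1 vpr copy, seeded at OD 0.01 in PMG+AL medium with 23 nL pinned compound. Grown 24 h at 30 degrees; viability read by BacTiter-Glo luminescence after 5 min.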
Cycloheximide cs: affects cycloheximide protein synthesis inhibition readout, counter-screen. cell reporter, cycloheximide protein synthesis inhibition counterscreen. actives 12% (n = 300,000). max response, %; in the data active means max response mostly above about 13%, no sharp cut-off; inactive means mostly below about 14%; further: read at 38.3 µM for the half of the compounds with a filed dose; 0% is about no effect
TbPYK inhibitor: blocks Trypanosoma brucei pyruvate kinase. Q57TT1. TbPYK enzyme, Kinase-Glo Plus ATP luminescence, 45 min. Potency, µM (highest dose often 76.8 µM), for the others: at the highest dose activity, negative = inhibition, hits mostly inhibitors. actives 0.12% (n = 410,000). AID 624173; further: potency means the concentration at half of the fitted maximal effect; on the % scale 0 is the no-effect control and ±100 the full control effect; nearly all actives have a fitted effect of over 50% in size
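Screened from lowest to highest concentration, compounds were pinned into TbPYK/substrate mixtures, and ADP (130 uM final) was added. Plates sat at room temperature for 45 min prior to Kinase-Glo Plus detection by luminescence.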
Giardia FBPA inh: inhibitors of Giardia lamblia fructose-1,6-bisphosphate aldolase. actives 0.71% (n = 290,000). Potency, µM (titrated, usually from 59.6 µM), for the others: at the highest dose activity, negative = inhibition, actives largely listed as inhibitors. purified Giardia FBPA; further: potency means the concentration at half of the fitted maximal effect; on the % scale 0 is the no-effect control and ±100 the full control effect; nearly all actives have a fitted effect of over 55% in size
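40 nM FBPA preincubated 10 min at RT with compound (up to 57.5 uM final), then substrate plus GAPDH/TPI/NAD/arsenate coupling and diaphorase/resazurin added. Fluorescence read after 20 min at RT, 525/598 nm.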
* marks the source's active call; other numbers are inactive results; u = inconclusive; x = no result given; + = active, no number; [ ] = remark or other dose. Shown is part of a subset that was picked to be rich in hits. Unless noted, the call rests on the fitted dose curve; in most records, active means well fitted curve in the direction sought with a large enough effect; inconclusive means small, poorly fitted or top-dose-only effect, or another doubt; inactive means no such curve, though single readings can be large; an effect the other way counts as inactive or inconclusive.

SMILES	Shiga inhibitor	LmPK inhibitor	RE007 growth inh	Cycloheximide cs	TbPYK inhibitor	Giardia FBPA inh
Cc1nonc1CN(C)C(=O)c1cc(COc2ccc(F)cc2Cl)on1	58*	-1%	2%	46*	1%	x
C/C=C/c1ccc(OCCCCN2C(=O)NC(C)(C)C2=O)c(OC)c1	25	-10%	16%	14*	-17%	2%
Cc1ccc2[nH]c(C)c(/C=N/Nc3nc4ccccc4s3)c2c1	39	4%	-3%	51*	4%	1%
O=C(NCCc1csc(-c2cccnc2)n1)c1cccc(Cl)c1	41	-6%	-2%	10	10%	6%
CC(=O)Nc1cccc(-c2nc3ccccc3[nH]2)c1	36	-9%	-29%	15	-8%	-11%
COc1ccc(CN2CCN(Cc3ccc(C(F)(F)F)cc3)CC2)c(OC)c1	-4	-4%	-22%	-6	20%	u
O=C(c1ccc(O)cc1)c1ccc(O)cc1O	-3	4%	-2%	2	0%	11%
O=C(NCC(=O)N1CCCCCC1)c1ccc(Br)cc1	47*	-4%	2%	34*	4%	5%
CC(=O)Nc1ccc(NC(=O)c2cc(-c3ccc(C)c(C)c3O)n[nH]2)cc1	37	1%	9%	29*	-8%	4%
Cc1ccc(Cn2ncn(-c3ccccc3)c2=O)cc1	30	-2%	-15%	19*	0%	1%
Nc1ccc(NC(=O)c2cccs2)c(Cl)c1	55*	-2%	-4%	32*	-1%	5%
CN(C)/C=N/c1ncnc2c1cnn2-c1ccc(C(F)(F)F)cn1	77*	2%	-29%	41*	-16%	7%
COC(=O)c1ccc(NC(=O)CNc2ccccc2)cc1	61*	-6%	17%	36*	2%	-1%
COC(=O)Cc1ccc(OC(=O)c2cccc(S(=O)(=O)N3CCN(C)CC3)c2)cc1	x	x	0%	x	-1%	x
Cc1ccc(-c2nc(C)c(C(=O)O)s2)cc1	37	u	12%	21*	-12%	11%
CCCCN(C)C(=O)C1CCN(Cc2ccc(OCc3ccccc3)cc2)CC1	+	-3%	32%	13	-6%	-14%
N=C1C(c2nc3ccccc3[nH]2)=C(O)CN1c1ccccc1	19	4%	4%	10	-5%	13%
CCOc1ccc(NC(=O)C(C)C(Cc2ccc(C)cc2)C(=O)O)cc1 (stereo unspecified)	-1	6%	-5%	-3	0%	6%
Cc1ccc(-c2csc(NC(=S)NC(=O)c3ccco3)n2)cc1	-3	0%	-7%	-3	12%	-21%
COc1ccc(C(=O)Nc2ccc(NC(=O)c3cccs3)cn2)cc1	43	-8%	11%	20*	-1%	u
CN(Cc1cccnc1)C(=O)c1cc(COc2ccc3c(c2)CCCC3)on1	82*	0%	-15%	70*	-3%	-4%
COc1ccccc1-c1ccc2ncnc(Nc3ccccc3)c2c1	x	x	x	x	x	4%
C/C(=N\NC(=O)c1ccoc1C)c1cccnc1	0	-23%	-2%	42*	-3%	3%
C=CCOc1ccccc1CN(C(=O)CCl)c1ccc2c(c1)OCO2	49*	3%	-8%	17*	-15%	7%
Cc1ccc2c(c1)CNc1ccccc1O2	45	7%	-18%	13*	0%	-7%
SMILES	Shiga inhibitor	LmPK inhibitor	RE007 growth inh	Cycloheximide cs	TbPYK inhibitor	Giardia FBPA inh
O=C(NCc1ccccc1)C1CCCN(C(=O)c2ccc(F)cc2)C1 (stereo unspecified)	x	x	6%	x	-4%	x
Cc1onc(-c2ccccc2)c1C(=O)Nc1ccncc1	-2	-4%	-1%	3	-5%	7%
COc1ccc(N2C(=O)CC(C3CCCO3)C2=O)cc1 (stereo unspecified)	-3	3%	14%	-6	0%	2%
CCc1ccc(NC(=O)CSCCO)cc1	37*	-2%	11%	14	-10%	2%
O=C(COC(=O)c1ccccc1Nc1ccc(SC(F)F)cc1)NCc1ccco1	63*	2%	9%	33*	-4%	1%
COc1ccccc1NC(c1ccc(Cl)cc1)c1nnc(-c2cccc(F)c2)o1 (stereo unspecified)	x	x	x	x	-4%	x
O=C(NNC(=S)NC1CCCCC1)c1sc2ccccc2c1Cl	27	1%	1%	10*	-14%	15%
CCOc1ccc(NC(=O)n2ncc3c(C)cccc32)cc1	48*	-6%	-2%	30*	-1%	-5%
Cc1cc(C)c2c(=O)c3c(oc2c1)C(=O)N(Cc1ccco1)C3c1ccccc1F (stereo unspecified)	x	x	x	x	-1%	x
O=C(CC1SC(=O)NC1=O)Oc1ccc(/C=N/NC(=O)c2ccccc2O)cc1 (stereo unspecified)	36*	-8%	21%	23*	-10%	2%
O=C(c1ccccc1)c1c[nH]c2cc3c(cc2c1=O)OCCO3	45*	-7%	-4%	17*	-13%	5%
O=C(Nc1nncs1)c1cc(S(=O)(=O)N2CCCCC2)ccc1Cl	-7	6%	6%	9	1%	u
O=C(NCc1ccccn1)c1ccc(Cl)cc1Cl	51*	-6%	-7%	28*	1%	1%
COc1ccccc1N1CCN(C2C(=O)Nc3ccccc3-n3nnnc32)CC1 (stereo unspecified)	x	x	5%	x	x	x
Cc1ccc(C2=C/C(=C/c3cccnc3)C(=O)O2)c(C)c1	8	1%	-24%	11*	-9%	u
Cc1ccc(CN2CCCC2(C)C(=O)NC(C)C)cc1 (stereo unspecified)	x	x	-1%	x	0%	x
CC(/C=N/n1c(-c2ccco2)n[nH]c1=S)=C\c1ccco1	12	-5%	-17%	-1	-28%	-17%
COCCNC(=O)c1ccc2c(c1)ncn2-c1ccc(F)c(F)c1	25	-2%	-8%	17*	-3%	3%
NS(=O)(=O)c1ccc(NC(=S)N2CCc3ccccc32)cc1	-17	-6%	12%	3	-6%	x
Cc1ccc(OCc2cc(C(=O)N(C)Cc3cnc4ccccn34)no2)cc1C	33	-4%	-1%	20*	-22%	-6%
